Measurements published in PubChem BioAssay (NCATS).
Values joined by “and” are separate entries in the source; they are usually repeats but may differ in a detail not shown here. Identical values can stand only once. Inconclusive results are not listed. Active and inactive are the calls of the source. Unless noted, calls come from the whole dose curve; as a rule, active = well fitted curve in the direction sought with a large enough effect; inconclusive = small, poorly fitted or top-dose-only effect, or another doubt; inactive = no such curve, though single readings can be large; an effect the other way counts as inactive or inconclusive.

Assays:
[1] = biological target: Glucocorticoid receptor (Homo sapiens) (UniProt P04150); assay: qHTS assay for small molecule antagonists of glucocorticoid receptor signaling (AID 588533; active = well fitted inhibition curve with a large enough effect in the signal ratio, with a control signal flat, not every such curve was filed as active; the % refers to the signal ratio; note: % is set by controls: 0 for no effect and ±100 for the full control effect)
Glucocorticoid receptor (Homo sapiens), sequence (P04150 whole entry, looked up): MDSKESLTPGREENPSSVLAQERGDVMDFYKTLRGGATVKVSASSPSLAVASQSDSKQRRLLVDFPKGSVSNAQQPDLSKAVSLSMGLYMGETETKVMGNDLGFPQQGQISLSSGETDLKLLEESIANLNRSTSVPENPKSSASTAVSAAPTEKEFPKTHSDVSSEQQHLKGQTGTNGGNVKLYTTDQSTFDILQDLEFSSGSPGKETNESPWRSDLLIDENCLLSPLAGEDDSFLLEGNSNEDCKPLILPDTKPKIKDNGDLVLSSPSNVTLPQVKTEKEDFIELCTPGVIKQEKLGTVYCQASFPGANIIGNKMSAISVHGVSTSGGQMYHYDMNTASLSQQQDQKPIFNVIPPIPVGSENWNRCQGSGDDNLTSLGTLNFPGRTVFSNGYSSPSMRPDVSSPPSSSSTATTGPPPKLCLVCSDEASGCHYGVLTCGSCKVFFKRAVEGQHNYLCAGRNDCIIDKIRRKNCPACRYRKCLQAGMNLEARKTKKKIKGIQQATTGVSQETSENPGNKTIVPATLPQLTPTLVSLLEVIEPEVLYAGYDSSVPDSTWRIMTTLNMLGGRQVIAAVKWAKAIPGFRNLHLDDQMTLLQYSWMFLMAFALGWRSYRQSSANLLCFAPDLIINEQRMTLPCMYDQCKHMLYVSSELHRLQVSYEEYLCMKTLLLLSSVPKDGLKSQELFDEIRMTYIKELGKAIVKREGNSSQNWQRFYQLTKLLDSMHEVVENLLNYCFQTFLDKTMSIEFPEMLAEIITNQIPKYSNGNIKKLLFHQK
How it was run: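 Antagonist-mode qHTS: compound titrations added to GRE-bla HeLa cells, then dexamethasone 2 nM final; 18 h, 37 C. CCF4 FRET fluorescence normalized to dexamethasone and DMSO; IC50 from Hill fit.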

[2] = qHTS assay for small molecule antagonists of peroxisome proliferator-activated receptor delta signaling (AID 588535); conditions: HEK293T PPARd-UAS-bla, beta-lactamase FRET ratio, 18 h; 460 nm channel;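 note: cells co-treated with a PPAR-delta agonist as stimulator during compound exposure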
How it was run: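 Cells were seeded at 4000 per well in assay medium containing 2% charcoal/dextran FBS and held 5 hrs at 37 C. Compounds were then added for 18 hrs. CCF4 substrate was applied for 2 hrs at room temperature before fluorescence reading.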

[3] = biological target: Peroxisome proliferator-activated receptor gamma (Homo sapiens) (UniProt P37231); assay: qHTS assay for small molecule antagonists of peroxisome proliferator-activated receptor gamma signaling (AID 588537; active = well fitted inhibition curve with a large enough effect in the signal ratio, with a control signal flat, not every such curve was filed as active; the % refers to the signal ratio;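 note: reporter cells co-stimulated with 50 nM rosiglitazone agonist during compound treatment; % of control where 0% means no effect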)
Peroxisome proliferator-activated receptor gamma (Homo sapiens), sequence (P37231 whole entry, looked up): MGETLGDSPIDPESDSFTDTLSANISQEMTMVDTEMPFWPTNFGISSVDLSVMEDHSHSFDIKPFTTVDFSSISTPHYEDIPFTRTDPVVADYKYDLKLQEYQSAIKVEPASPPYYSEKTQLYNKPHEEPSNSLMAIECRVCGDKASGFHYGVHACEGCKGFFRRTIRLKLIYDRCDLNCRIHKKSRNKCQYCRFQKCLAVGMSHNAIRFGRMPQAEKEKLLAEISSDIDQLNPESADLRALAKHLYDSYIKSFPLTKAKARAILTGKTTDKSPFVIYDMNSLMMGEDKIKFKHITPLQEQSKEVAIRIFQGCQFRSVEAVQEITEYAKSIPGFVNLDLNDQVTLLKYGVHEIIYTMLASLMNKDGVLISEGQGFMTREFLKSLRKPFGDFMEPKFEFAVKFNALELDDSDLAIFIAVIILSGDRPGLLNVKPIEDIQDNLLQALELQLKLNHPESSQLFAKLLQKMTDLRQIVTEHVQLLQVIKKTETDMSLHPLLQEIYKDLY
How it was run: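 Step one: plate 3000 HEK293 UAS-bla cells per well in medium with 1% stripped serum and hold 6-6.5 h at 37 C. Step two: add compound and 50 nM agonist for 16 h. Step three: CCF4 loading, fluorescence read.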

[4] = biological target: Vitamin D3 receptor (Homo sapiens) (UniProt P11473); assay: qHTS assay for small molecule antagonists of vitamin D receptor signaling (AID 588541; calls by dose curve;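 note: receptor activated by calcitriol during compound treatment; series mostly up to about 77 µM; % is set by controls: 0 for no effect and ±100 for the full control effect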)
Vitamin D3 receptor (Homo sapiens), sequence (P11473 whole entry, looked up): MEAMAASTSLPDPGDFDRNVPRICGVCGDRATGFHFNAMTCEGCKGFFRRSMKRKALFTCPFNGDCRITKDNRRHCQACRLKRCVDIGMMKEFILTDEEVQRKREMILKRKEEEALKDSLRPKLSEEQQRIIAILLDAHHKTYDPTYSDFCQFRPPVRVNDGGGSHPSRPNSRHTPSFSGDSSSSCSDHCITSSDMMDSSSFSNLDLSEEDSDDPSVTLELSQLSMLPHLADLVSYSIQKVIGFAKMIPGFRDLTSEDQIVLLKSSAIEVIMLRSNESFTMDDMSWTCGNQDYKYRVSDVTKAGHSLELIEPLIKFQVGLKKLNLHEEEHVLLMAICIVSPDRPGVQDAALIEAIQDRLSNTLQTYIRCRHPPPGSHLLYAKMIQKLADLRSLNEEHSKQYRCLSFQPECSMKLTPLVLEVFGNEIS
How it was run: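 VDR-UAS-bla HEK293T cells in 2% charcoal-stripped FBS were stimulated with 1-alpha,25-dihydroxyvitamin D3 (3 nM final) plus compound for 16 h at 37 C. The beta-lactamase CCF4 readout was normalized to 50 nM agonist and DMSO, and Hill fits gave IC50.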

[5] = biological target: Vitamin D3 receptor (Homo sapiens) (UniProt P11473); assay: qHTS assay for small molecule agonists of vitamin D receptor signaling (AID 588543; calls by dose curve;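 note: 0% = DMSO basal and 100% = reference agonist control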)
How it was run: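 Measured: β-lactamase reporter activity (CCF4, 405 nm excitation, 460/530 nm emission) in HEK293T VDR-UAS-bla cells after 16 h compound exposure at 37 °C. Normalization against 50 nM 1α,25-dihydroxyvitamin D3 and DMSO; Hill-fit EC50.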

[6] = qHTS assay for small molecule agonists of retinoid X receptor alpha signaling (AID 588544); conditions: HEK293T RXRa-UAS-bla, beta-lactamase reporter, 18 h; 530 nm emission
[7] = biological target: Thyroid hormone receptor beta (Homo sapiens) (UniProt P10828); assay: qHTS assay for small molecule agonists of thyroid hormone receptor beta signaling (AID 588545; calls by dose curve;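 note: 0% = DMSO only and 100% = 10 nM T3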)
Thyroid hormone receptor beta (Homo sapiens), sequence (P10828 whole entry, looked up): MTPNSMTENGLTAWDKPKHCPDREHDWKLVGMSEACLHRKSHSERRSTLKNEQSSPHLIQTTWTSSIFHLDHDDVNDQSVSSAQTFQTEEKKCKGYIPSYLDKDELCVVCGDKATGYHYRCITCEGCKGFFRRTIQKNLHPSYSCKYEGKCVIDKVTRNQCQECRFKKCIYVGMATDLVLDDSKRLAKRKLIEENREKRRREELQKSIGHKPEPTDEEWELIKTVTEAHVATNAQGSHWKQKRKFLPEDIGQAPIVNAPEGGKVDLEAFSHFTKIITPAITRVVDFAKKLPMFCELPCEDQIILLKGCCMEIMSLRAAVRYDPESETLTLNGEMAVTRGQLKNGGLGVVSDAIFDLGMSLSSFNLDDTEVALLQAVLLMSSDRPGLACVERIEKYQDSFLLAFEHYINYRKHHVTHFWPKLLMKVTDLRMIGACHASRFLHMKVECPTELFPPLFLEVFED
How it was run: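 Stimulation of a TR-driven beta-lactamase reporter was quantified in GripTite HEK 293 cells. Compound series ran for 18 hrs; curves were normalized to T3 and DMSO controls and fitted to yield EC50.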

[8] = qHTS assay for small molecule antagonists of retinoid X receptor alpha signaling (AID 588546; active = well fitted inhibition curve with a large enough effect in the signal ratio, with a control signal flat, not every such curve was filed as active; the % refers to the signal ratio;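 note: cells stimulated with 9-cis-retinoic acid as agonist; % is set by controls: 0 for no effect and ±100 for the full control effect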); conditions: HEK293T RXRa-UAS-bla, beta-lactamase ratio, antagonist mode; measured here: W530 green channel, cytotoxicity proxy
How it was run: (§1)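 Beta-lactamase reporter inhibition, read as CCF4 fluorescence ratio (ex 405, em 460/530 nm) after 2 h at RT. HEK293T UAS-bla cells, 2500/well, were stimulated with 9-cis-RA at 500 or 100 nM final alongside test compound for 18 h at 37 C.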

[9] = biological target: Retinoic acid receptor RXR-alpha (Homo sapiens) (UniProt P19793); assay: as above; conditions: HEK293T RXRa-UAS-bla, beta-lactamase ratio, antagonist mode
Retinoic acid receptor RXR-alpha (Homo sapiens), sequence (P19793 whole entry, looked up): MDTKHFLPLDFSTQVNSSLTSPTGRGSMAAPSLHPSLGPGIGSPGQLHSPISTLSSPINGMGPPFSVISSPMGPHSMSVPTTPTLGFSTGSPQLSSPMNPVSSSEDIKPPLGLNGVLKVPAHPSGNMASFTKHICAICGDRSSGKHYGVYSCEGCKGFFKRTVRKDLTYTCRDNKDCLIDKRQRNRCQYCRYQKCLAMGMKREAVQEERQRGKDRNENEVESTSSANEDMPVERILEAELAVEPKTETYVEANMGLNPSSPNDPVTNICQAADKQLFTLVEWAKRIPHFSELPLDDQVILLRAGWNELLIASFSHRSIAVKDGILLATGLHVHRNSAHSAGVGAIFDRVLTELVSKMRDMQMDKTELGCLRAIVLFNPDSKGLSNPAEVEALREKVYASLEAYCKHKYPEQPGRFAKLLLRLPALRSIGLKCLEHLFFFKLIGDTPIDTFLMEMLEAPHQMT
How it was run: as §1

[10] = biological target: Thyroid hormone receptor beta (Homo sapiens) (UniProt P10828); assay: qHTS assay for small molecule antagonists of thyroid hormone receptor beta signaling (AID 588547; active = well fitted inhibition curve with a large enough effect in the signal ratio, with a control signal flat, not every such curve was filed as active; the % refers to the signal ratio;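 note: cells stimulated with 0.4 nM T3 agonist during compound exposure; series mostly up to about 77 µM; % is set by controls: 0 for no effect and ±100 for the full control effect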); conditions: TR-UAS-bla HEK293, beta-lactamase ratio, antagonist mode, 18 h
How it was run: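 TR-UAS-bla GripTite HEK293 cells in 2% charcoal/dextran FBS medium; compounds 0.59 nM to 92 uM with T3 at 0.4nM final, 18 h at 37 C. Beta-lactamase read by CCF4 fluorescence (460/530 nm); Hill fits gave IC50 and efficacy.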

[11] = biological target: Voltage-gated inwardly rectifying potassium channel KCNH2 (Homo sapiens) (UniProt Q12809); assay: qHTS Assay for Small Molecule Inhibitors of the Human hERG Channel Activity (AID 588834);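 note: top concentration of the series differs between compounds; % is set by controls: 0 for no effect and ±100 for the full control effect; lower thallium flux fluorescence means stronger hERG block; nearly all actives have a fitted effect of over 50% in size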
Voltage-gated inwardly rectifying potassium channel KCNH2 (Homo sapiens), sequence (Q12809 whole entry, looked up): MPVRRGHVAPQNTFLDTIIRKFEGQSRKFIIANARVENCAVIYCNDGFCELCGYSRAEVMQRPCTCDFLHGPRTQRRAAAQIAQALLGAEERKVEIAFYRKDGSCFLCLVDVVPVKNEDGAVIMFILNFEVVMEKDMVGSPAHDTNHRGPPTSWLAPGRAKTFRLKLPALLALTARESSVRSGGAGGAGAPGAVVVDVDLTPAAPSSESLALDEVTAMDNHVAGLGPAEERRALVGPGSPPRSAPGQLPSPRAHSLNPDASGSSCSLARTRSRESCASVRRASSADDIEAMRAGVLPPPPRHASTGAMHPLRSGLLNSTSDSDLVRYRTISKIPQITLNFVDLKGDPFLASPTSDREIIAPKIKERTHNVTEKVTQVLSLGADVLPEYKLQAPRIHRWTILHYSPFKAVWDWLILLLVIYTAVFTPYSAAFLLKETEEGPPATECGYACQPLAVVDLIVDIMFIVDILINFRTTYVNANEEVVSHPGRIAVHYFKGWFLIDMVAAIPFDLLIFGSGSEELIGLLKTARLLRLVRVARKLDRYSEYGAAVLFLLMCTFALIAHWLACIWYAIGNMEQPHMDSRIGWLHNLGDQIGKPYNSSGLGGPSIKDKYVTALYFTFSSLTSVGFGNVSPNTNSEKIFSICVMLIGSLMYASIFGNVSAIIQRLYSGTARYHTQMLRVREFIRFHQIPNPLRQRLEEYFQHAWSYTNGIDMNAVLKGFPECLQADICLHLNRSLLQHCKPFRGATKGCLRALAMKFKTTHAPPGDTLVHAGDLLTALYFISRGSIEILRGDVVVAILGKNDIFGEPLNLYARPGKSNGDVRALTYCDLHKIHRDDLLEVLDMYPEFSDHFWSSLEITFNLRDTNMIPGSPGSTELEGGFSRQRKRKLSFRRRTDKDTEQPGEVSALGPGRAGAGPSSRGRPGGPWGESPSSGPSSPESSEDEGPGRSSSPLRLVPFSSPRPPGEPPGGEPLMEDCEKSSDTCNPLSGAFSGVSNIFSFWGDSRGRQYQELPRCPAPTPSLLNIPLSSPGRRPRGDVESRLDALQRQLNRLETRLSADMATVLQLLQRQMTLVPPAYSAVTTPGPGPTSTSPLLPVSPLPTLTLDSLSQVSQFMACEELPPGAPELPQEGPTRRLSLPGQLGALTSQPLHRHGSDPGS
How it was run: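 Blockade is seen as reduced FluxOR thallium-flux fluorescence in U2OS cells expressing hERG from a BacMam construct, in Opti-MEM with 2% FCS. Concentration-response data fitted to the Hill equation for AC50.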

[12] = qHTS assay for small molecule agonists of the antioxidant response element (ARE) signaling pathway (AID 651741; active = well fitted activation curve with a large enough effect in the signal ratio; the % refers to the signal ratio; note: % of control where 0% means no effect)
How it was run: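 HepG2 ARE-bla cells plated at 2,000 cells/well and incubated 5 h at 37 C/5% CO2 received 23 nL compound in DMSO. After 16 h at 37 C, LiveBLAzer B/G FRET substrate was applied for 2 h at room temperature and fluorescence read.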

[13] = qHTS assay for small molecule activators of the p53 signaling pathway (AID 651743; active = well fitted activation curve with a large enough effect in the signal ratio, not every such curve was filed as active; the % refers to the signal ratio; note: series mostly up to about 92 µM; % of control where 0% means no effect); conditions: HCT-116 p53RE-bla, beta-lactamase FRET ratio, 16 h; activation: stronger effect = higher value
How it was run: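 HCT-116 p53RE-bla, 4,000 cells/well; 5 h settle; cpd/DMSO 16 h, 37 C; LiveBLAzer B/G 2 h RT; fluorescence intensity.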

[14] = qHTS assay for small molecule activators of the nuclear factor-kappa B (NF-kB) signaling pathway (AID 651749; active = well fitted activation curve with a large enough effect in the signal ratio; the % refers to the signal ratio; note: series mostly up to about 77 µM; % of control where 0% means no effect); conditions: NF-kB-bla ME-180 cells, beta-lactamase FRET ratio, 16 h; stronger effect = higher value
How it was run: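 Incubation lasted 16 hr at 37C in 5% CO2 after 23 nL compound addition to ME-180 NF-kB-bla cells. Activation appears as beta-lactamase-mediated FRET loss.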

[15] = qHTS assay for small molecule disruptors of the mitochondrial membrane potential - 1 hr assay (AID 651754; calls by dose curve; note: % is set by controls: 0 for no effect and ±100 for the full control effect; nearly all actives have a fitted effect of over 35% in size)
How it was run: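 Steps: seed HepG2 cells and let attach overnight; pin-transfer compound or vehicle; incubate 1 hr at 37C; add Mito-MPS dye for 30 min; read two-channel fluorescence for monomer and aggregate forms.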

[16] = qHTS assay for small molecule disruptors of the mitochondrial membrane potential - 5 hr assay (AID 651755; calls by dose curve; note: % is set by controls: 0 for no effect and ±100 for the full control effect; nearly all actives have a fitted effect of over 40% in size)
How it was run: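 HepG2 cells (2,000/well), attached overnight, exposed to compound 5 hr at 37C, then Mito-MPS dye 30 min. Fluorescence read for monomers (490/535 nm) and aggregates (540/590 nm).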

[17] = biological target: Tumor necrosis factor (Homo sapiens) (UniProt P01375); assay: qHTS assay to identify small molecules that stimulate Tumor Necrosis Factor-alpha (TNF-alpha) secretion (AID 651757; active = well fitted curve in the direction sought with a large enough effect in the signal ratio; the % refers to the signal ratio; note: 0% is about no effect)
Tumor necrosis factor (Homo sapiens), sequence (P01375 whole entry, looked up): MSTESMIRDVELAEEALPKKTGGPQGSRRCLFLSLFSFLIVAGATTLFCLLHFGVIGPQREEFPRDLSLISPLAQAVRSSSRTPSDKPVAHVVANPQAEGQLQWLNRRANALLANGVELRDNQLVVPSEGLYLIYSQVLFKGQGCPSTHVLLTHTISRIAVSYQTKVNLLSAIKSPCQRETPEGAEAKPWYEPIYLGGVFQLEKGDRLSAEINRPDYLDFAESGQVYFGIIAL
How it was run: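 Secreted TNF-alpha from compound-treated THP-1 cells (17 hrs, 37 C) was quantified with a homogeneous time-resolved fluorescence antibody assay.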

[18] = qHTS assay to identify small molecules that stimulate interleukin-8 (IL-8) secretion (AID 651758; active = well fitted activation curve with a large enough effect in the signal ratio; the % refers to the signal ratio; note: 0% is about no effect)
How it was run: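 THP-1 cells (2000/well) exposed to compound 16 h at 37 C; secreted IL-8 then detected by HTRF with cryptate- and XL665-labelled anti-IL-8 antibody pair after 1-3 h at room temperature.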

[19] = qHTS assay for environmental chemicals that activate the Aryl hydrocarbon Receptor (AhR) signaling pathway (AID 651777); conditions: 1A2-DRE human hepatoma cells, luciferase, 24 h; activation: stronger effect = higher value; note: % of control where 0% means no effect; nearly all actives have a fitted effect of over 15% in size
How it was run: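 Quantitative HTS in stably transfected human liver-derived cells whose luciferase gene sits downstream of the CYP1A2 promoter and dioxin response element. After 24 hr exposure at 37 C, One-Glo luminescence was measured.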

[20] = biological target: Peroxisome proliferator-activated receptor alpha (Homo sapiens) (UniProt Q07869); assay: qHTS assay for small molecule agonists of the peroxisome proliferator-activated receptor alpha (PPARalpha) signaling pathway (AID 651778); conditions: PathHunter PPARalpha complementation, chemiluminescence, 6 h; max response: stronger effect = higher value; note: % of control where 0% means no effect
Peroxisome proliferator-activated receptor alpha (Homo sapiens), sequence (Q07869 whole entry, looked up, the tested form may be a part): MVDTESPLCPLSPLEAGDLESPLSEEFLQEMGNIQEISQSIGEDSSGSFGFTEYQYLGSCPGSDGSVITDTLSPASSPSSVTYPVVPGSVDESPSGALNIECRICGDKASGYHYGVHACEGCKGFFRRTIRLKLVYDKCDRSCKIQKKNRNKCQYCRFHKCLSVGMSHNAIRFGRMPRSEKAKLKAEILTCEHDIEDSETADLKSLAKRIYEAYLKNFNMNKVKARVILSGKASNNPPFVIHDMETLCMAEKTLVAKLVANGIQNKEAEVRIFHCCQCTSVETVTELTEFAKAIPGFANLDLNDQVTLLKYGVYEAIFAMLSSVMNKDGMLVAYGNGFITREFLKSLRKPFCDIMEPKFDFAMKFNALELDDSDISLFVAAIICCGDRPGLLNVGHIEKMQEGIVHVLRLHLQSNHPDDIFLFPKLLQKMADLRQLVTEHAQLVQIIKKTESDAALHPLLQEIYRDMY
How it was run: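 Enzyme-fragment complementation assay in which ligand-bound PPARalpha translocates and forms an active enzyme that generates chemiluminescence. Cells were plated overnight, exposed to compound for 6 hr at 37 C, and then given detection reagent for 60 min at room temperature.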

[21] = qHTS assay for small molecule antagonists of the retinoid-related orphan receptor gamma (ROR-gamma) signaling pathway - cell viability counter screen (AID 720652; active = well fitted curve in the direction sought with a large enough effect in the repeat runs; an effect the other way counts as inactive or inconclusive)
How it was run: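 Cytotoxicity is quantified via intracellular ATP (CellTiter-Glo luminescence) in doxycycline-induced CHO ROR response element-luciferase reporter cells treated with compound for 16 hr at 37 C, 5% CO2.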

[22] = qHTS assay for small molecule agonists of the antioxidant response element (ARE) signaling pathway measured by Nrf2-dependant transcriptional activity - cell viability counter screen (AID 720653; active = well fitted curve in the direction sought with a large enough effect in the repeat runs; an effect the other way counts as inactive or inconclusive; note: % is set by controls: 0 for no effect and ±100 for the full control effect); conditions: ARE-bla HepG2 viability, CellTiter-Glo ATP luminescence, 16 h; max response: stronger effect = lower value
How it was run: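 ARE-bla HepG2 cells treated with compounds for 16 h at 37C; this counter screen measures viability as intracellular ATP by CellTiter-Glo luminescence after 30 min at room temperature.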

[23] = qHTS assay for cell viability of HEK293 cells (AID 743288); conditions: ATP luminescence (CellTiter-Glo), 18 h; max response: stronger effect = lower value; note: % is set by controls: 0 for no effect and ±100 for the full control effect; nearly all actives have a fitted effect of over 50% in size
How it was run: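 Luminescent ATP quantitation served as the viability read-out. Cells (parental HEK293, 2,000/well) received compounds after at least 5 h at 37 C and were exposed for 18 h before a 30 min room-temperature reagent step.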

[24] = qHTS assay for cell viability of the p53RE-bla HCT-116 cell line (AID 743292); note: % is set by controls: 0 for no effect and ±100 for the full control effect; nearly all actives have a fitted effect of over 55% in size
How it was run: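 Viability of compound-treated p53RE-bla HCT-116 cells is taken from ATP-dependent luciferase luminescence. Treatment lasts 16 h at 37 C after a 5 h settling period; detection follows 30 min at room temperature.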

[25] = biological target: Nuclear receptor subfamily 1 group I member 2 (Rattus norvegicus) (UniProt Q9R1A7); assay: qHTS assay for small molecule activators of the rat pregnane X receptor (rPXR) signaling pathway (AID 651751; call rule not given here; note: 0% is about no effect); conditions: rPXR reporter cells, luciferase (One-Glo), 24 h
Nuclear receptor subfamily 1 group I member 2 (Rattus norvegicus), sequence (Q9R1A7 whole entry, looked up): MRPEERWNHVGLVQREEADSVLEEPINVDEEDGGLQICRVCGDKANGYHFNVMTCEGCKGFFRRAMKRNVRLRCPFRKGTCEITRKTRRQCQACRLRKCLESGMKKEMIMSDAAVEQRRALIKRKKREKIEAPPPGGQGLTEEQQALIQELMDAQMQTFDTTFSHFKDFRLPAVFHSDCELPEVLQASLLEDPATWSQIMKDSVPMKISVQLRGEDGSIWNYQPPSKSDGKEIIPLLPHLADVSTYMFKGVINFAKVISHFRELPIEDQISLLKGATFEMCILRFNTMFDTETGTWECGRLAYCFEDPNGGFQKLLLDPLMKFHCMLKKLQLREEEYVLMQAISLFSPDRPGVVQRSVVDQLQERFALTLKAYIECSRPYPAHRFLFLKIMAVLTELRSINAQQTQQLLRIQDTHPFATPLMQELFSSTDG

[26] = qHTS assay for small molecule activators of the human pregnane X receptor (PXR) signaling pathway (AID 720659; call rule not given here; note: 0% is about no effect)

CC(CCC(=O)O)(c1ccc(O)cc1)c1ccc(O)cc1
0.685% and -9.17%: max response [8]
inactive: Potency [1] | Potency [3] | Potency [4] | Potency [5] | Potency [7] | max response [9] 11.2% and 0.834% | activity change % (negative = inhibition) [10] -0.624% | Potency [11] | Potency [12] | activation [13] -5.03% and -5.24% | activation [14] 0.0681% and 0.181% | Potency [15] | Potency [16] | Potency [17] | Potency [18] | activation [19] 2.27% and -1.21% | max response [20] -9.77% and -1.13% | Potency [21] | max response [22] -5.33% and -3.83% | max response [23] -3.82% and -8.09% | Potency [24] | max response [25] -1.81% and -3.54% | outcome [26]
-8.9% and -10.2%: max response [6]
-42.6% and 42.4%: max response [2]
